In all, about 370,000 compounds went through this assay and about 520 (0.14%) were called active. The sample as a whole holds a higher share of actives than the screen did. Values without a mark were called inactive. No stated cut-off is given here; in the data, active means activation above about 40%; inactive means the rest.
The molecules below were run against Atrial natriuretic peptide receptor 1 (Homo sapiens) (UniProt P16066) (assay: GC-A stimulated cGMP production enhancers – HEK293 GC-A cells, cGMP TR-FRET, EC30 ANP, primary screen (AID 1671463)). Conditions: at 10 µM, active compounds read high, 0% at EC30 ANP, 100% saturating ANP.
Chain of Atrial natriuretic peptide receptor 1 (Homo sapiens) (P16066 whole entry, looked up): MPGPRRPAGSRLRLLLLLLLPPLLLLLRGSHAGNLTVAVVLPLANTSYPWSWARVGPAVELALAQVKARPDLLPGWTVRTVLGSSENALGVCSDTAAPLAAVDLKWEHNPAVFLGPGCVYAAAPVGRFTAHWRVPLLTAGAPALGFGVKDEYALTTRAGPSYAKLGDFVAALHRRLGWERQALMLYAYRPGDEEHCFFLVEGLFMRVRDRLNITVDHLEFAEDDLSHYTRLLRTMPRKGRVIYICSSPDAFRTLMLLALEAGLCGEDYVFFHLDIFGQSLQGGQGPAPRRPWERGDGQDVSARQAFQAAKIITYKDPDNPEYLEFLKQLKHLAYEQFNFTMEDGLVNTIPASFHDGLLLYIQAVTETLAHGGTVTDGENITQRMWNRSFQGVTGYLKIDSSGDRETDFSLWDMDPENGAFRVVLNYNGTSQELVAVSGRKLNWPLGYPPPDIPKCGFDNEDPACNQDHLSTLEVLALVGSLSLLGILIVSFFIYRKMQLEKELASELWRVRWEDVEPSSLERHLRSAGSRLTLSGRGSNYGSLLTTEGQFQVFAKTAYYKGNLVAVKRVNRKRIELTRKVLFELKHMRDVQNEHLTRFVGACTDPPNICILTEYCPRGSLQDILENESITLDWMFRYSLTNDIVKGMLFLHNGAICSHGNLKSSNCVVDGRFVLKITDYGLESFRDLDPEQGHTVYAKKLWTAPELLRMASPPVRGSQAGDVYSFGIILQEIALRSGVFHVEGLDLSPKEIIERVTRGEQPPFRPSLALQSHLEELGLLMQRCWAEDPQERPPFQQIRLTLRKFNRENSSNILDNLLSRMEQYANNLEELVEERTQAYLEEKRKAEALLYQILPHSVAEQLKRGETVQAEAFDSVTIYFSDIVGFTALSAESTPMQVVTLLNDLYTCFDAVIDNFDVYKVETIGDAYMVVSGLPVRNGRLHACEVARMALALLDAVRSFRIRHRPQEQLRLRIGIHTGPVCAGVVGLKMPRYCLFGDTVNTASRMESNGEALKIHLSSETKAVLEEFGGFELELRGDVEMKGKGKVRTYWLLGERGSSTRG

SMILES	activation
Cc1cc(=O)n2nc(N3CCC(C(=O)Nc4c(F)c(F)c(F)c(F)c4F)CC3)sc2n1	0.6%
CCOC(=O)CNc1nc(Cl)nc(Nc2ccccc2)n1	-0.38%
CC[C@H](C)[C@@H](C(=O)N1CCNCC1)n1cc([C@@H](N)Cc2ccc(O)cc2)nn1	-0.45%
Cc1cc(NC(=O)CS(=O)(=O)c2cn(C)c3ccccc23)no1	1.25%
Cc1cc(C)nc(S/C=C/C(=O)c2ccccc2)n1	43.5% (active)
O=C(NCc1ccccc1)C(c1cccnc1)N(C(=O)c1csnn1)c1ccc(F)cc1 (stereo unspecified)	2.49%
Cc1nc(N2CCCC2C(=O)O)c2oc3ccccc3c2n1 (stereo unspecified)	-1.86%
Cc1ccc(C(=O)NC(=S)Nc2ccc3[nH]c(=O)[nH]c3c2)cc1C	-4.45%
CSCCC(Nc1ccc(S(=O)(=O)N2CCOCC2)cc1[N+](=O)[O-])C(=O)OCC(=O)N(C(C)C)C(C)C (stereo unspecified)	3.61%
Cc1noc(C)c1COC(=O)COc1ccc(-c2ccccc2)cc1	42% (active)
O=c1[nH]c2c(c(=O)n1-c1ccccc1)CCO2	-0.17%
CC(C)Oc1ccc(C(CC(=O)N2CCOCC2)C(C)C)cc1 (stereo unspecified)	-1.14%
CC1(C)CC(=O)c2cnc3nc4ccccc4n3c2C1	1.08%
Cc1ccc(S(=O)(=O)NNC(=S)NC(C)(C)C)cc1	4.04%
Cc1cccc(-n2ncc(Cl)c(Cl)c2=O)c1	40.6% (active)
CN(CC(=O)Nc1c(Cl)cccc1Cl)C(=O)c1ccncc1	3.63%
CC(C)C[C@H](NC(=O)[C@@H]1O[C@H]1C(=O)O)C(=O)NCCCCN=C(N)N	2.77%
CCC(=O)Nc1c(C)n[nH]c1C	-1.11%
CCCc1nn(C)c2c(=O)[nH]c(-c3cc(S(N)(=O)=O)ccc3OCC)nc12	53.2% (active)
O=C1CCCCC1Sc1ccc(Cl)cc1[N+](=O)[O-] (stereo unspecified)	-7.33%
CC(C)(C)C(=O)CCN1C(=O)C2(OCCO2)c2ccccc21	1.22%
Cc1ccc(C(=O)NCC(=O)NCc2cc(=O)n(C)c(=O)n2C)cc1	1.88%
O=C1CC[C@@H](COc2ccc3[nH]cc(-c4ccccc4)c3c2-c2ccccc2)N1	2.69%
Cc1cccc(Cn2c(N3CCN(c4ccccc4)CC3)nc3c2c(=O)n(C)c(=O)n3C)c1	-29%
CC1CCCC(N2CCN(C(=O)c3ccc(F)cc3)CC2)C1 (stereo unspecified)	5.28%
CC(=O)c1ccc(S(=O)(=O)NC2CC(=O)N(c3ccc4c(c3)OCCO4)C2)cc1 (stereo unspecified)	4.47%

Reference: PubChem BioAssay AID1671463 (Sanford-Burnham Center for Chemical Genomics, 2021)
